# Shown is part of a subset that was picked to be rich in hits.
# DT40 TDP1 no CPT = qHTS for Inhibitors of human tyrosyl-DNA phosphodiesterase 1 (TDP1): qHTS in cells in absence of CPT | DT40 Tdp1-/- hTDP1 cells, no CPT, ATP luminescence, 48 h | Potency, µM (doses to about 46.2 µM), for the others: at the top dose activity change, negative = growth inhibition, actives largely listed as inhibitors | 15% of 420,000 active | AID 686978, 2013; also: potency is read from the fitted curve at half-maximal effect; nearly all actives have a fitted effect of over 55% in size
#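 Luminescent ATP content (CellTiter-Glo) served as the growth readout. Knockout chicken DT40 cells expressing human TDP1 were exposed to compounds without camptothecin for a minimum 48 hr at 37 °C.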
# IL1B secr inh = inhibitors of inflammasome signaling (IL-1 beta secretion). THP-1 LPS/ATP IL-1B secretion, AlphaLISA, 16 h; stronger effect = lower value. activity change, % at 57.5 µM. 4.7% of 360,000 active. AID 743279; in the data active = activity change below about -50%; inconclusive = mostly about -30% to -49%
#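 THP-1 cells pretreated 1 hr with compounds (up to 57.5 uM final), then stimulated with LPS (250 ng/mL final) plus ATP (1.25 mM final); secreted IL-1B measured by AlphaLISA after 16 hr, decreased signal indicating inhibition.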
# HT1080 IDH1KD tx = HT-1080 IDH1 knockdown cell toxicity (counter line). HT-1080 IDH1 knockdown viability, ATP luminescence, 48 h. Potency, µM (titrated, usually from 46.1 µM), for the others: at the top dose activity, negative = toxicity, most hits filed as cytotoxic. 2% of 360,000 active;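 also: potency is read from the fitted curve at half-maximal effect; 0% = DMSO wells and -100% = cell-free medium wells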
#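 Knockdown cells (IDH1KD HT-1080) received compounds 2 h after plating at 750 cells/well and were kept 48 h at 37 °C in 5% FBS RPMI. A CellTiter-Glo luminescence read gave % activity for curve fitting.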
# ALOX12 inh = inhibitors of human 12S-lipoxygenase ALOX12 | Potency, µM (titrated, usually from 108 µM), without a hit: at the top dose activity change, negative = inhibition, actives largely listed as inhibitors | AID 1671190 | P18054 | 1.1% of 580,000 active | purified 12hLO, xylenol orange hydroperoxide absorbance; also: potency is read from the fitted curve at half-maximal effect
# Target sequence (P18054 whole entry, looked up): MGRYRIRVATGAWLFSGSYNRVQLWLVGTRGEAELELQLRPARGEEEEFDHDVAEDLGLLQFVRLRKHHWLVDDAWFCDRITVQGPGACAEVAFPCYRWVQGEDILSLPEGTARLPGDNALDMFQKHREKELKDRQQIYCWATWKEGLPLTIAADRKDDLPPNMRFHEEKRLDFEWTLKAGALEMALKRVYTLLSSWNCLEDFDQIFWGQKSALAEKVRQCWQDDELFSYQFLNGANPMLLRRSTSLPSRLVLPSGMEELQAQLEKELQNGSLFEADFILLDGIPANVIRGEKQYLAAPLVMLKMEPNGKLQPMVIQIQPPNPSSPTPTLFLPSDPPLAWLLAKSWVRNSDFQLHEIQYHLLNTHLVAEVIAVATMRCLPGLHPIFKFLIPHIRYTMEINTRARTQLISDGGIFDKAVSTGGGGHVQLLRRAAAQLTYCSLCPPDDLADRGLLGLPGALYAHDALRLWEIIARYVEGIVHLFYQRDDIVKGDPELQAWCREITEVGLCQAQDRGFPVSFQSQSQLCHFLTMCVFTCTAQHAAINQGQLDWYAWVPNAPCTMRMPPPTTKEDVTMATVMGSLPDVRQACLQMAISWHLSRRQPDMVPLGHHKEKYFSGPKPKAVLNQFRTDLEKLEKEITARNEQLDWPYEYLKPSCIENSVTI
#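 Purified human 12hLO (150 nM final) in 25 mM Hepes, 0.01% Triton X-100, pH 7.0 was preincubated 15 min at room temperature with compound. Then 40 uM arachidonic acid was added, 30 min. Hydroperoxide was read by Fe-XO absorbance ratio 573/405 nm.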
# DT40 TDP1 CPT = DT40-hTDP1 cell growth loss with CPT; chicken DT40 Tdp1-/-;hTDP1 cells + 20 nM CPT, ATP luminescence, 48 h; Potency, µM (top dose mostly 46.2 µM), without a hit: at the top dose activity change, negative = growth inhibition, actives largely listed as inhibitors; 12% of 420,000 active; also: potency is read from the fitted curve at half-maximal effect; nearly all actives have a fitted effect of over 55% in size
#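 Chicken DT40 Tdp1-/- cells complemented with human TDP1, 400 cells/well, exposed to compounds plus 20 nM camptothecin for at least 48 h at 37 C; viability read as ATP content by CellTiter-Glo luminescence.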
# HT1080NT lethal = kills 2HG-producing HT-1080-NT fibrosarcoma cells; HT-1080-NT fibrosarcoma viability, CellTiter-Glo ATP luminescence, 48 h; Potency, µM (highest dose often 46.1 µM), inactives show at the highest dose activity, negative = less viability, hits mostly cytotoxic; 1.6% of 360,000 active; AID 686970;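 also: NT is the 2HG producing partner of a matched IDH1 knockdown line; potency is read from the fitted curve at half-maximal effect; 0% = DMSO-treated cells and -100% = media-only wells without cells; nearly all actives have a fitted effect of over 55% in size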
#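 Luminescent CellTiter-Glo readout after 48 hours of compound exposure at 37 degrees C defined viability of HT-1080-NT cells. Activity was normalized to DMSO wells and cell-free media wells; concentration-response curves were fitted and assigned curve classes.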
# Numbers without * were called inactive; ? = inconclusive; . = no result given; [ ] = dose if it differs, or a comment. Unless noted, calls follow the shape of the dose curve; as a rule, active = well fitted curve in the direction sought with a large enough effect; inconclusive = small, poorly fitted or top-dose-only effect, or another doubt; inactive = no such curve, though single readings can be large; an effect the other way counts as inactive or inconclusive. Unless noted, % is scaled to controls: 0 for no effect and ±100 for the full control effect.
SMILES,DT40 TDP1 no CPT,IL1B secr inh,HT1080 IDH1KD tx,ALOX12 inh,DT40 TDP1 CPT,HT1080NT lethal
O=C(NCC1CCCO1)c1nn2c(c1Cl)NC(c1ccc(F)cc1)CC2C(F)(F)F (stereo not drawn),?,-17,-5%,0%,16µM*,-8%
O=C(CNC(=O)c1ccc(Oc2ccccc2)cc1)NNC(=O)CSc1cccc2cccnc12,.,.,.,-50%,.,.
CSc1cccc(NC(=O)Cn2c(N3CCC(C)CC3)nc(C)cc2=O)c1,.,.,.,25%,.,.
CCOC(=O)c1cnc2c(ccc3ccccc32)c1NCCO,21µM*,?,?,2%,?,-22%
COc1ccc(C2=NNC(=Nc3cc(S(=O)(=O)N(C)C)ccc3C)SC2)c(OC)c1,16µM*,-54*,?,32%,?,?
COCC(C)NC(C(=O)Nc1ccc(Cl)c([N+](=O)[O-])c1)c1ccccc1 (stereo not drawn),-27%,10,-6%,?,-11%,-1%
O=C(NC(=S)NCc1ccc(-c2nc3ccccc3s2)cc1)c1ccco1,?,0,?,11µM*,?,?
O=C(NC1CCCCC1)C(C1CC1)n1c(=O)c(-c2ccco2)nc2ccccc21 (stereo not drawn),10µM*,2,-1%,?,?,2%
COC(=O)Cc1ccc(NC(=S)NCc2ccc(S(N)(=O)=O)cc2)cc1,-17%,45,-3%,-8%,21µM*,-1%
COc1ccc(-c2csc3ncn(-c4cccc(C)c4)c(=O)c23)cc1OC,?,?,-18%,1%,?,-14%
CC/C=C/C(=O)N1CC2(CC(c3cccc(NC(=O)COc4ccc(Cl)cc4)c3)=NO2)C[C@H]1C(N)=O (stereo partly drawn),?,?,-2%,-6%,29µM*,0%
Cc1ccc(N(CC(O)Cn2c3ccccc3c3ccccc32)S(C)(=O)=O)c(C)c1 (stereo not drawn),?,-72*,?,0%,?,18µM*
CCN(CC)C(=O)CSc1nc2ccc(NC(=O)CSc3nccn3C)cc2s1,16µM*,-53*,-5%,2%,-29%,-22%
Cc1ccc(NC(=O)CSc2nc3nccnc3c(=O)n2CCc2c[nH]c3ccccc23)cc1C,12µM*,.,.,-22%,13µM*,.
COC(=O)c1cn(CCOc2ccc(C)cc2)c2ccccc12,?,19,-12%,0%,?,1%
CCc1nc(Nc2ccncc2)c2oc3ccccc3c2n1,2.3µM*,-59*,23µM*,24%,5.8µM*,?
CCOC(=O)c1c(C)oc2nc(C)nc(NCc3ccccc3Cl)c12,?,.,.,-11%,16µM*,.
CN1CC(=O)NC1=NC(=O)C12CC3CC(CC(C3)C1)C2,18µM*,5,-19%,14%,?,-17%
O=c1c2nc(-c3ccsc3)ccc2ncn1-c1ccc(F)cc1F,.,.,.,5%[176 µM],.,.
N#CCCN1CCN(c2cc(C(=O)O)c3cc(NC(=O)c4ccccc4)ccc3n2)CC1,.,.,.,6.3µM*,.,.
Cc1ccc2oc(=O)c3cc(C(=O)NCCCN4CCN(C)CC4)sc3c2c1,?,-12,-19%,2%,?,?
COc1cc(OC)cc(C(=O)N2CCCC(n3cc(-c4noc(C)n4)nn3)C2)c1 (stereo not drawn),.,.,.,11%,.,.
Cc1ccnc(SCC(=O)N2CCN(C(c3ccccc3)c3ccccc3)CC2)n1,16µM*,-9,14%,-13%,23µM*,3%
COC(=O)C1=C(C(=O)OC)SC(=C(Cl)C(=S)Sc2ccccc2)S1,.,.,.,-6%,.,.

# Compound activity deposited in PubChem BioAssay by National Center for Advancing Translational Sciences (NCATS).
